According to PubChem BioAssay AID1851 (National Center for Advancing Translational Sciences (NCATS), 2009):
Hit rate of the full screen: of about 16,000 compounds, about 5,100 (32%) were called active. Not shown: some 25% with an inconclusive outcome. Some of the results follow. Unmarked numbers belong to inactive results. Calls come from the whole dose curve; as a rule, active = well fitted curve in the direction sought with a large enough effect; inconclusive = small, poorly fitted or top-dose-only effect, or effect the other way; inactive = no such curve, though single readings can be large or run the other way.

Molecular target: Cytochrome P450 3A4 (Homo sapiens) (UniProt P08684)
Test: Cytochrome panel assay with activity outcomes
Settings: recombinant CYP, pro-luciferin dealkylation, luminescence, p450-cyp3a4; series mostly up to 57.1 µM; activity, negative = inhibition: at the top concentration
% is set by controls: 0 for no effect and ±100 for the full control effect.

Cytochrome P450 3A4 (Homo sapiens), sequence (P08684 whole entry, looked up): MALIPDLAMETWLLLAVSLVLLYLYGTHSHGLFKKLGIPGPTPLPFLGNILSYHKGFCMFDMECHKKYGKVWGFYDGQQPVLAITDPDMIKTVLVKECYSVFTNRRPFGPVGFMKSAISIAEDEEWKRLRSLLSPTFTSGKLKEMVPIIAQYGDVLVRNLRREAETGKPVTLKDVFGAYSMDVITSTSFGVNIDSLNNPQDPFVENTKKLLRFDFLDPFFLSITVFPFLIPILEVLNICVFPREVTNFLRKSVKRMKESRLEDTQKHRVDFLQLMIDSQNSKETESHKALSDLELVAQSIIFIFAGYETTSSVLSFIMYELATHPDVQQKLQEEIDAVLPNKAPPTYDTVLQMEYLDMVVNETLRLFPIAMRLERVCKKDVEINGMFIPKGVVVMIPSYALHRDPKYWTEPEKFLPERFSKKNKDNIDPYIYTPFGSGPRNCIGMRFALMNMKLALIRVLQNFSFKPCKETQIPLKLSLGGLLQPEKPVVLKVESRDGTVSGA

Row | SMILES | activity, negative = inhibition | AC50
1 | O=C(Oc1ccccc1)N1CCC2(CC1)CCN(c1ccncc1)CC2 | -14.1% | –
2 | COc1cc(C)ccc1OCCOc1cc(C)ccc1Cl | 5.86% [at 2.29 µM] | –
3 | COc1ccc(CCC(C)Nc2cccc(F)c2)cc1 (stereo not drawn) | 18.9% | –
4 | Cn1c(SCC(=O)N2CCN(S(=O)(=O)c3ccccc3)CC2)nc2ccccc21 | – | 12.6 µM (active)
5 | Cc1ccccc1CSc1nsc(N)n1 | – | 25.1 µM (active)
6 | Cn1c(=O)n2n(c1=O)[C@H]1[C@H](O)[C@H]3O[C@@H]3/C(=N/OC[C@@H](O)COCc3ccco3)[C@@H]1CC2 | -23.8% [at 11.4 µM] | –
7 | CN(C)CCCN1CC(C(=O)O)CC1=O (stereo not drawn) | -11.5% | –
8 | CCCCSc1ccc2nc(-c3ccc(C#N)cc3)cn2c1 | 20.1% [at 2.29 µM] | –
9 | N#CC(CC(=O)O)=C(c1ccccc1)c1ccccc1 | 5.39% [at 11.4 µM] | –
10 | CN(C)c1ncc2nc(-c3ccc(F)cc3)c(=O)n(C)c2n1 | 18.7% | –
11 | C=CCSc1ncccc1C(=O)NCc1ccc(C)cc1 | – | 11.2 µM (active)
12 | Cc1ccc(/C=N/NC(=O)CSc2nc3ccccc3n2C)s1 | -26.5% [at 2.29 µM] | –
13 | COc1cccc(CNCCNC(=O)c2nonc2N)c1 | 3.2% | –
14 | CC(C)n1nnnc1SCC(=O)c1ccc2c(c1)OCCO2 | -28.3% | –
15 | CNc1cc(-c2ccccc2C)ncn1 | -9.16% | –
16 | Cc1ccc(C(=O)NNC(=S)NC(=O)c2ccc(Cl)cc2)cc1 | – | 14.1 µM (active)
17 | C[C@@H](NC(=O)/C(C#N)=C/c1ccc(O)c(O)c1)c1ccccc1 | – | 15.8 µM (active)
18 | CS(=O)(=O)Nc1cccc(-c2nc(Nc3ccc(F)cc3)c3ccccc3n2)c1 | – | 6.31 µM (active)
19 | COc1ccc(NC(=O)c2cc(-c3cccnc3)nc3ccc(C)cc23)cc1OC | – | 1.41 µM (active)
20 | Cc1cc(C)n2nc(SCC(=O)N/N=C/c3ccccc3F)nc2n1 | -29.4% | –
21 | N/C(=N\O)c1cn([C@@H]2O[C@@H](CO)[C@H](O)[C@@H]2O)c2ncnc(NO)c12 | -7.27% [at 11.4 µM] | –
22 | O=C(CSC1CC(=O)N(CC(c2ccccc2)c2ccccc2)C1=O)Nc1ccc(Cl)cc1 (stereo not drawn) | – | 8.91 µM (active)
23 | Cc1cc(-c2ccccc2)[nH]c(=O)c1S(=O)(=O)c1ccc(Cl)cc1 | -12.9% | –
24 | Cc1cccc(NC(=O)CSc2nc3ccccc3c3nc(CCc4c(C)n[nH]c4C)nn23)c1 | – | 3.55 µM (active)
25 | COc1ccc(OCCSc2ncn[nH]2)cc1 | – | 14.1 µM (active)
26 | Cn1nc(C(F)(F)F)c(C(=O)Nc2ccc(F)cc2F)c1Sc1cccc(C(F)(F)F)c1 | – | 6.31 µM (active)

Row | SMILES | activity, negative = inhibition | AC50
27 | CCOc1nc(NC(C)C)nc(NC(C)C)n1 | -2.02% | –
28 | CC(=O)c1cc2c(cc1NC(=O)CCCC(=O)O)OCO2 | -24.3% | –
29 | Cc1ccc(S(=O)(=O)NCCn2c(C)cc3ccccc32)cc1 | – | 5.01 µM (active)
30 | Cc1ccccc1-c1nc(N2CCN(C)CC2)c2ccccc2n1 | – | 20 µM (active)
31 | CC1(C)CC(=O)C2=C(C1)N(c1ccc(F)cc1)C(N)=C(C#N)C2c1cccs1 (stereo not drawn) | – | 1 µM (active)
32 | COc1ccc(COC(=O)N/N=C(\C)CC(=O)Nc2c(C)cc(C)cc2C)cc1 | – | 1.78 µM (active)
33 | CCc1nc(SCC(=O)c2ccc(Cl)s2)c2oc3ccccc3c2n1 | – | 7.94 µM (active)
34 | Cc1ccc(NCC(=O)N/N=C\c2ccc([N+](=O)[O-])o2)cc1 | – | 25.1 µM (active)
35 | Cc1cc(C(=O)N/N=C/c2cccc(OC(=O)c3ccco3)c2)n[nH]1 | 7.86% [at 2.29 µM] | –
36 | CCOC(=O)C(=CNCC(=O)O)C(=O)OCC | 0.794% | –
37 | Cc1ccc(C(=O)Nc2ccccc2Oc2ccccc2)cc1[N+](=O)[O-] | -22.4% | –
38 | C/C(=C\c1ccco1)C1C(C#N)=C(N)Oc2n[nH]c(-c3ccccc3)c21 (stereo not drawn) | – | 3.98 µM (active)
39 | Cc1nc(SCC(=O)c2ccc(F)cc2)c([N+](=O)[O-])[nH]1 | 5.95% [at 2.29 µM] | –
40 | COc1ccccc1N(CC(=O)NCC1CCCO1)C(=O)CNS(=O)(=O)c1ccc(C)cc1 (stereo not drawn) | – | 7.94 µM (active)
41 | NC(=O)/C(=N\O)c1ccccc1 | -20.2% | –
42 | O=C(c1ccccc1)[C@@H]1O[C@H]1c1ccc(-c2ccccc2)cc1 | -23.2% | –
43 | c1cncc(CNc2ncn[nH]2)c1 | -14.4% [at 11.4 µM] | –
44 | COc1cccc(CSCC(=O)O)c1 | -5.22% [at 11.4 µM] | –
45 | O=c1cnc2cnc(Oc3cccc(Cl)c3)nc2n1C[C@H]1CCCO1 | -20.3% | –
46 | CCN1CCN(c2nc(-c3ccccn3)nc3ccccc23)CC1 | 9.59% [at 2.29 µM] | –
47 | CC(=O)Nc1ccc(Cc2ccc3[nH]c(=O)cc(C)c3c2)cc1 | -20.4% [at 11.4 µM] | –
48 | Cn1c(=O)c(C(=O)CN2CCOCC2)c(N)n(Cc2ccccc2)c1=O | -17.4% | –
49 | COC(=O)c1nn(-c2ccccc2)c(=O)cc1Oc1ccccc1 | -20.9% [at 11.4 µM] | –
50 | Cc1ccc(Nc2nc(Cl)nc(N(C)C#N)n2)cc1 | – | 11.2 µM (active)
51 | COc1ccc(C(=S)Nc2ccccc2)cc1 | – | 31.6 µM (active)
52 | COC(=O)c1ccccc1Oc1c(F)c(F)nc(N2CCOCC2)c1F | -22.2% | –

Row | SMILES | activity, negative = inhibition | AC50
53 | Cc1cccc(C)c1OCC(O)CNC(C)(C)C (stereo not drawn) | -9.33% | –
54 | Cc1c(CCO)c(=O)n(-c2ccccc2)n1S(=O)(=O)c1c(Cl)cc(Cl)cc1Cl | – | 4.47 µM (active)
55 | C=CCOc1ccccc1OC[C@H](O)CNC(C)C | -0.918% [at 25.6 µM] | –
56 | C[C@H](Oc1ccccc1)C(=O)N[C@@H]1C(=O)N2[C@@H]1SC(C)(C)[C@@H]2C(=O)O | 2.08% [at 25.6 µM] | –
57 | Clc1ccccc1-c1nc(NCc2cccs2)c2ccccc2n1 | – | 6.31 µM (active)
58 | CNC(=O)C(=O)NCCc1ccc(Cl)cc1 | -24.5% | –
59 | CN(Cc1cccc2ccccc12)Cc1cccc2ccccc12 | -53.9% [at 11.4 µM] | –
60 | CC(C)(C)N(NC(=O)Nc1ccc(Cl)c(Cl)c1)C(=O)c1ccccc1 | – | 14.1 µM (active)
61 | CCN(CC)CCOc1ccc2nc(N(C)C)sc2c1 | 3.43% | –
62 | CN1C[C@H](c2ccccc2)C(O)([C@]2(c3ccccc3)CN(C)C[C@@H](c3ccccc3)C2=O)[C@H](c2ccccc2)C1 (stereo partly drawn) | -0.704% [at 11.4 µM] | –
63 | Nc1cc(C(=O)O)[nH]c(=O)n1 | -11.2% [at 11.4 µM] | –
64 | COc1ccc(C[N+](C)(C)N)cc1OC | -9.55% [at 11.4 µM] | –
65 | Cc1cc(C(=O)N[C@H](c2ccccc2)[C@@]2(C)C[C@@H]2[C@@H](C)C(=O)Nc2ccc3ccccc3c2)n(C)n1 | – | 0.794 µM (active)
66 | O=[N+]([O-])c1cccc(-c2nc(-c3ccccc3)c(-c3cccs3)[nH]2)c1 | -13.1% [at 2.29 µM] | –
67 | CCCc1c(OCCCOc2ccc(OCC(=O)O)cc2)ccc(CC=O)c1O | -13.9% | –
68 | CN(C)c1ccc(-c2cc(-n3ccnc3)ncn2)cc1 | – | 0.0631 µM (active)
69 | COCCNC(=O)c1ccc2c(c1)ncn2-c1ccc(F)c(F)c1 | -10.9% | –
70 | CC(C)CN1CCC2(CC1)CCN(S(=O)(=O)c1ccccc1)CC2 | -5.33% | –
71 | COc1ccc(-c2cc(C(=O)NCc3cccnc3)no2)cc1OC | – | 2.51 µM (active)
72 | Cc1ccc(C(=O)/C=C2\NCC(C)NC2=O)cc1 (stereo not drawn) | -21.4% | –
73 | OCCN(CCO)c1ncnc2nc[nH]c12 | -5.25% [at 11.4 µM] | –
74 | COc1cc(C(=O)Nc2ccc(-c3nnc(-c4ccco4)o3)cc2)cc(OC)c1OC | – | 7.08 µM (active)
75 | COC(=O)[C@@]1(Cc2ccc(F)cc2)[C@H]2c3cc(C(=O)N4CCCC4)n(Cc4ccccc4)c3C[C@H]2CN1C(=O)c1ccccc1 | – | 1 µM (active)
76 | CC(C)C(C(=O)NCC1CCCO1)N(Cc1ccco1)C(=O)CNS(=O)(=O)c1ccc(F)cc1 (stereo not drawn) | – | 5.01 µM (active)
77 | COc1cccc2c1C(=N)c1c(O)c3c(c(O)c1C2=O)C[C@](O)(C(C)=O)C[C@@H]3O[C@H]1C[C@H](N)[C@@H](O)[C@H](C)O1 | -16% [at 11.4 µM] | –
78 | CC(=O)c1cccc(NC(=O)Cc2ccc3c(c2)CCCC3)c1 | -26.1% | –

Row | SMILES | activity, negative = inhibition | AC50
79 | CC(=O)OCCCN1c2ccccc2Nc2nnc(-c3ccccc3)cc21 | – | 12.6 µM (active)
80 | CCOc1ccc(CCNC(=O)CCCN2C(=O)c3ccccc3C2=O)cc1OCC | – | 7.08 µM (active)
81 | COCCNC(=O)[C@H](C)[C@@H]1C[C@@]1(C)[C@@H](NC(=O)OCc1ccccc1)c1ccccc1 | – | 7.94 µM (active)
82 | COc1cc(/C=C2/C(=N)N3C=CSC3=NC2=O)ccc1OCCCOc1c(C)cccc1C | – | 20 µM (active)
83 | Cc1ccc(S(=O)(=O)Oc2cc(N)c3c(n2)CCC3)cc1 | -14.1% [at 11.4 µM] | –
84 | O=C(Nc1cccc(NC(=O)c2ccccc2[N+](=O)[O-])n1)c1ccccc1[N+](=O)[O-] | – | 10 µM (active)
85 | C[C@@H](C(=O)Nc1ccc2ccccc2c1)[C@@H]1C[C@@]1(C)[C@@H](NC(=O)OCc1ccccc1)c1ccccc1 | – | 7.94 µM (active)
86 | CCc1ccccc1NC(=O)c1ccc(-n2c(C)ccc2C)cc1 | – | 17.8 µM (active)
87 | Cc1cc(C(=O)NCc2ccccc2)no1 | -13.3% | –
88 | CC(C)CNC(=O)CCCc1c[nH]c2ccccc12 | 14.6% [at 2.29 µM] | –
89 | COc1cccc(-c2nccc(NCc3cnc(C)cn3)n2)c1 | – | 6.31 µM (active)
90 | C[C@@](N)(Cc1c[nH]c2ccccc12)C(=O)O | -19.3% [at 11.4 µM] | –
91 | O=C(Nc1ccc(Cl)cc1)N1CCc2[nH]c3ccccc3c2C1 | – | 14.1 µM (active)
92 | COc1ccccc1N1CCN(C(=O)/C=C/c2ccc3c(c2)OCO3)CC1 | – | 3.55 µM (active)
93 | N#C/C(=C\c1ccc(O)c(O)c1)C(=O)NCCc1ccccc1 | – | 3.98 µM (active)
94 | COc1c(O[C@H]2O[C@@H](CO)[C@@H](O)[C@@H](O)[C@@H]2O)cc2c(c1OC)-c1ccc(SC)c(=O)cc1[C@H](NC(C)=O)CC2 | – | inactive
95 | CCOC(=O)/C(C#N)=C1/C=CN(C)C=N1 | 27.7% | –
96 | NS(=O)(=O)c1cc2c(cc1Cl)NC(CSCc1ccccc1)=NS2(=O)=O | – | 12.6 µM (active)
97 | O=C(c1ccncc1)N1CCC2(CCCN(Cc3ccccc3)C2)CC1 | – | 10 µM (active)
98 | O=C(Nc1cccc(Br)c1)/C(=C\c1cccnc1)NC(=O)c1ccco1 | – | 0.501 µM (active)
99 | NC(=O)NC(=O)[C@H]1CCCC[C@@H]1C(=O)O | 2.92% [at 11.4 µM] | –
100 | CCCCCCCOC1(c2ccccc2)OC(=O)c2ccccc21 (stereo not drawn) | -21.5% | –
101 | COc1ncnc(NS(=O)(=O)c2ccc(N)cc2)c1OC | -8.96% [at 25.6 µM] | –
102 | O=c1oc(-c2ccco2)nc2c1cnn2-c1ccccc1 | -8.28% | –
103 | CC1(C)Cc2ccccc2C(NNC(=O)c2ccncc2)=N1 | – | 8.91 µM (active)
